Only some compounds are listed: those with a hit (about 1.8% of all), similar ones and a draw of the others.
GLP1R ag: activates the human GLP-1 receptor. HEK293 GLP-1R CRE-luciferase, luminescence, 4-6 h; cells express a hypersensitive GLP-1R form. Potency, µM (top dose mostly 45.6 µM), without a hit: at the top dose activation, actives largely listed as activators. actives 0.007% (n = 380,000). AID 624172; also: potency is read from the fitted curve at half-maximal effect; % of control where 0% means no effect
GLP1R cytotox: cytotoxicity counter-screen for GLP-1 receptor inverse agonists. HEK293 cAMP-luciferase reporter cells, luminescence, 24 h. Potency, µM (titrated, usually from 38.3 µM), without a hit: at the highest dose activity change, negative = inhibition, hits mostly inhibitors. actives 0.13% (n = 410,000);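 also: loss of luciferase light is scored as toxicity; potency is read from the fitted curve at half-maximal effect; % is scaled to controls: 0 for no effect and ±100 for the full control effect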
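Step one: seed cells (200 cells/uL, DMEM with 10% Nu serum, 1% pen-strep). Step two: 12-hour incubation at 37 deg C. Step three: pin 23 nL compound, incubate 24 hr. Step four: add luciferase reagent, read luminescence 12 min later.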
GLP-1R inv ag: acts as inverse agonist at human GLP-1 receptor; P43220; HEK293 GLP-1R CRE-luciferase, luminescence, 24 h; GLP-1R form is constitutively active; Potency, µM (titrated, usually from 38.3 µM), for inactives: at the top dose activity change, negative = inhibition, usual class: inhibitors; actives 1.6% (n = 410,000); AID 624417; also: potency is read from the fitted curve at half-maximal effect; % is scaled to controls: 0 for no effect and ±100 for the full control effect; nearly all actives have a fitted effect of over 55% in size
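qHTS in 1536-well format: reporter HEK293 cells expressing constitutive GLP-1R activity in DMEM + 10% Nu serum, 24 hr with compounds at 37 deg C, luminescence read after 12 min with detection reagent.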
TSHR antag: human thyrotropin receptor antagonism; P16473; activity change, negative = inhibition, % at 11.5 µM; actives 0.2% (n = 330,000); TSHR-expressing cells, TSH-stimulated cAMP HTRF, 2 h; active compounds read low;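 active = activity change below a set negative limit, meaning inhibition stronger than a set level, cut at about -70% in these data; inconclusive = activity change between two set negative limits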; also: % is scaled to controls: 0 for no effect and ±100 for the full control effect
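Antagonism was scored as loss of TSH-driven cAMP in TSHR cells, stimulated with 4nM TSH (EC80) for 2 hours at 37 deg C and detected by homogeneous HTRF competition immunoassay.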
PTHR1 agonist: activates the human parathyroid hormone receptor PTHR1 | Q03431 | HEK293 GP2 PTHR1 cells, GloSensor cAMP luminescence, 1 h | Potency, µM (doses to about 115 µM), for the others: at the top dose activation, actives largely listed as activators | actives 0.075% (n = 410,000) | AID 743266; also: potency is read from the fitted curve at half-maximal effect; nearly all actives have a fitted effect of over 55% in size
Target sequence (Q03431 whole entry, looked up): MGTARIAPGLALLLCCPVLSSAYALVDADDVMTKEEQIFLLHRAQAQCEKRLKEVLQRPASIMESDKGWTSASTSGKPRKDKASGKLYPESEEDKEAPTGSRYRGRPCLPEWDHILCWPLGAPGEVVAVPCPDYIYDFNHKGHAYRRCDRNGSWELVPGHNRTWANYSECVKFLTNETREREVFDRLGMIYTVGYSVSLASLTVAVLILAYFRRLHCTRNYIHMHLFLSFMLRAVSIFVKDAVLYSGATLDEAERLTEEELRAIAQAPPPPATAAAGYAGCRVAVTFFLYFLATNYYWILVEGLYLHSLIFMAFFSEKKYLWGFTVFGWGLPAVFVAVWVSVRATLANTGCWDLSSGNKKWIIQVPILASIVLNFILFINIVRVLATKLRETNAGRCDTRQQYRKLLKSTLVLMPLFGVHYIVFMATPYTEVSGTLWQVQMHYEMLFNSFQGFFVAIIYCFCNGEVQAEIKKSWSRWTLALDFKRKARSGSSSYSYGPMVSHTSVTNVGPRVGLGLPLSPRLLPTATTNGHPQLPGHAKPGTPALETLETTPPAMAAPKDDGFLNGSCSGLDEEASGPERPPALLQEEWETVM
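HEK-293-derived GP2 cells expressing PTHR1 and a GloSensor cAMP reporter, 3,000/well, plated overnight, given luciferin plus IBMX (each 0.5 mM as added) for 1 h at 37 °C, then compound for 1 h at 37 °C. Luminescence was read after 15 min at room temperature.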
Numbers without * were called inactive; i = inactive; u = inconclusive; x = no result shown; [ ] = remark or other dose. Unless noted, calls follow the shape of the dose curve; as a rule, active = well fitted curve in the direction sought with a large enough effect; inconclusive = small, poorly fitted or top-dose-only effect, or another doubt; inactive = no such curve, though single readings can be large; an effect the other way counts as inactive or inconclusive.

SMILES	GLP1R ag	GLP1R cytotox	GLP-1R inv ag	TSHR antag	PTHR1 agonist
COCCn1c(C)cc(C(=O)CSc2n[nH]c(N)n2)c1C	-3%	-11%	9%	18	i
Cc1noc(C)c1COC(=O)c1cccc(S(=O)(=O)N2c3ccccc3CC2C)c1 (centres undefined)	3%	3%	14µM*	-29	i
Cc1cc(Nc2ccc(C)c(Cl)c2)n2nc(-c3ccccc3)nc2n1	x	-1%	8%	x	i
COc1cccc(CN(C)Cc2nc(Cc3ccccc3Cl)no2)c1	5%	5%	u	-16	-35%
Cn1c(CCN2CCCCC2)nc2cc(NC(=O)COc3ccc(Cl)cc3)ccc21	11%	u	u	-8	-18%
COCCn1c(C)cc(C(=O)COC(=O)c2cccc(O)c2)c1C	-8%	0%	0.89µM*	0	i
COc1ccc(-c2nc3scc(CCNS(=O)(=O)c4ccc(C)cc4)n3n2)cc1	x	-31%	-64%	x	-18%
COc1ccc(SC[C@H](C)CN2CC[C@H](NC(=O)OCc3ccccc3)CCC2=O)cc1	12%	16%	10µM*	-30	-37%
OCC1OC(OC2C(CO)OC(OC3C(CO)OC(O)C(O)C3O)C(O)C2O)C(O)C(O)C1O (centres undefined)	8%	x	x	x	x
CC1CCN(CCCNC(=O)c2ccc3c(=O)n(Cc4ccc(Cl)cc4)c(=S)[nH]c3c2)CC1	1%	-2%[7.66 µM]	-14%[7.66 µM]	7	i
COc1ccc(/C=C/c2ccc3c(Br)ccc(O)c3n2)cc1	8%	-3%	0%	5	-18%
O=C(NNC(=O)C12CC3CC(CC(C3)C1)C2)c1ccccc1O	-4%	-25%	u	-11	-1%
COc1ccccc1N(Cc1ccccc1)S(=O)(=O)c1cccc(C(=O)Nc2cc(C)ccn2)c1	0%	9%	4.5µM*	-13	-74%
CC(NC(=O)Cn1ccc2cc(S(=O)(=O)N3CCCCCC3)ccc21)c1ccccc1 (centres undefined)	x	-16%	u	x	-8%
CCc1ccc(-c2nc(CSCC(=O)NCc3ccc(C)cc3)c(C)o2)cc1	x	-9%	u	x	-89%
Cc1nn2cc(-c3ccc(-c4ccccc4)cc3)nc2s1	3%	6%	-8%	-19	-4%[57.5 µM]
O=C(CN1C(=O)c2ccccc2S1(=O)=O)c1ccc(F)cc1	-7%	-9%	2.2µM*	-1	-40%
Cc1ccnc(NC(=O)c2cc3ccccc3o2)c1	-22%	6%	5.6µM*	-7	-12%
Cc1cccc(-c2noc(-c3ccc(NCC4CCCO4)c([N+](=O)[O-])c3)n2)c1 (centres undefined)	x	1%	8%	x	-11%
O=S(=O)(c1ccccc1)N1CCC(O)(CSc2ccccc2)CC1	14%	6%	10µM*	-18	-18%
COc1ccc(-c2cc(C(=O)O)c3ccccc3n2)c(OC)c1	8%	-6%	5%	-7	-16%
Oc1c(Cl)cc(CN2CCOCC2)c2cccnc12	-3%	u	u	-13	-1%
Cc1cc(C)c(NC(=O)CSc2nc(=O)[nH]c3c2CCCC3)c(C)c1	x	0%	7%	x	-15%
COc1cc(/C=C/C(=O)c2ccc3c(c2)OCO3)cc(Cl)c1O	9%	391%	11µM*	-5	-13%
CCCc1ccc(-c2cc(NC(=O)CSc3n[nH]c(N)n3)n(-c3ccccc3)n2)cc1	3%	6%	50%	-26	16µM*
SMILES	GLP1R ag	GLP1R cytotox	GLP-1R inv ag	TSHR antag	PTHR1 agonist
CS(=O)(=O)Cc1ccc(C(=O)N2CCCC2c2cccs2)cc1 (centres undefined)	4%	-3%	-1%	25	i
NC(=S)N/N=C1\CC(c2ccc3c(c2)OCCO3)Oc2ccc(F)cc21 (centres undefined)	25%	u	3.5µM*	-15	-11%
S=C1NC[C@H](CC2CCCCC2)N1CC1CCCCC1	1%	5.6µM*	4.5µM*	-4	-65%
CSc1ccc(Cn2c(C)c(C(=O)NCc3ccc(Cl)c(Cl)c3)sc2=O)cc1	-4%	-3%	u	x	-7%
O=C(CSc1nnc(Cn2nnc3ccccc32)o1)N(Cc1ccc(F)cc1)c1ccccc1	-2%	1%	11µM*	-30	-73%[57.5 µM]
Cc1ccc(-c2nnc(SCC(=O)NC3CCCC3)n2C)cc1	9%	-2%	7%	-94*	i
Cc1nc(-c2cccc(NC(=O)c3ccc(-n4nccc4C)cc3)c2)cs1	-4%	u	u	-72*	-35%
O=[N+]([O-])c1ccc(Nc2ccccc2)c2nonc12	-8%	u	-2%	-5	-74%
CCc1ccc(C2CC(=O)c3c([nH]c(C(=O)OC4CCC(C)CC4)c3C)C2)cc1 (centres undefined)	x	4%	u	x	-47%
COc1cc2nc(N3CCN(c4cc(C)ccc4C)CC3)nc(N)c2cc1OC	-8%	u	5µM*	6	-1%
Cc1sc2ncnc(SC(C)C(=O)N3c4ccccc4Sc4ccccc43)c2c1C (centres undefined)	0%	-12%	8.9µM*	-7	i
CCS(=O)(=O)c1ncc(Cl)c(C(=O)N2CCN(c3ccc(OC)cc3)CC2)n1	x	u	-25%	x	-96%
COc1cccc(-c2nnc(SCC(=O)NC3CCCCC3)o2)c1	x	11%	-7%	x	-13%
Cc1cccc2[nH]c3c(N4CC=C(c5ccc(F)cc5)CC4)ncnc3c12	-1%	-56%	10µM*	-16	-94%
Cn1c(-c2ccccc2)c(/C=N/NC(=O)c2ccc(O)cc2)c2ccccc21	12%	-20%	7.1µM*	-4	-39%
COc1ccc(OCC(=O)c2c(O)c3ccccc3oc2=O)cc1	-8%	-1%	0%	-9	18µM*
CCOC(=O)C1=CN(Cc2cccc(F)c2)S(=O)(=O)N(C)C1c1ccc(F)c(Cl)c1 (centres undefined)	0%	1%	10µM*	13	-4%
O=C(Nc1ccc(F)cc1)C(Cc1ccccc1)n1cccc1 (centres undefined)	12%	-5%	13µM*	-9	-27%
CC1CCN(S(=O)(=O)c2ccc(NC(=O)CN3CCCC3)cc2)CC1	10%	7%	1.8µM*	1	i
CCOC(=O)c1c(C)oc2ncnc(N3CCN(c4ccccc4F)CC3)c12	x	3%	-26%	x	-10%
Cc1nc(N2CCCCC2)c2c(C)c(C(=O)Nc3cccc(C(F)(F)F)c3)sc2n1	10%	-20%	u	-23	-42%
C=CCC[C@H](Cc1ccc(F)cc1)C(=O)OC[C@@H](Cc1c[nH]c2ccccc12)NC(=O)[C@H](CC=C)CC(=O)N(CCO)Cc1ccccc1	-5%	u	2.8µM*	-13	-6%
